In all, about 130,000 compounds went through this assay and about 550 (0.42%) were called active. About 4% were inconclusive and are not listed. Only a selection was taken, and actives are over-represented in it overall. Values without a mark were called inactive. The call rests on the fitted dose curve; in most records, active means well fitted inhibition curve with a large enough effect; inconclusive means small, poorly fitted or top-dose-only effect, or effect the other way; inactive means flat fitted curve, though single readings scatter.
Assay: qHTS Assay for Inhibitors of the ERK Signaling Pathway using a Homogeneous Screening Assay; Stimulation with EGF; further: nearly all actives have a fitted effect of over 55% in size;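 on activity change, negative = inhibition: plate controls were stimulated vehicle wells for no effect and unstimulated vehicle basal for full effect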
Conditions: HEK293-V1b, EGF-stimulated phospho-ERK AlphaScreen; series mostly up to 11.5 µM; activity change, negative = inhibition: at the top concentration
Summary of the method: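 Cell line HEK293 (stable V1b), low serum overnight. Pretreatment: compound 30 min, 37C. EGF 25 nM, 5 min. Detection: SureFire AlphaScreen, 5 h RT. AC50 via standard Hill equation.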
Potency means the concentration at half of the fitted maximal effect.

| SMILES | activity change, negative = inhibition | Potency |
| --- | --- | --- |
| CN(CCOc1ccccc1)Cc1nc2cc(Cl)ccc2c(=O)[nH]1 | 3.35% | – |
| O=S(=O)(Nc1n[nH]c(C(F)(F)F)n1)c1ccccc1 | -7.29% [at 57.5 µM] | – |
| CCOC(=O)c1ccccc1NS(=O)(=O)c1ccc(OC)cc1 | 12.6% | – |
| NS(=O)(=O)c1ccc(CCNC(=O)c2ccc(Cl)cc2[N+](=O)[O-])cc1 | -7.68% | – |
| Fc1ccc(-c2csc(-c3ccc(C4SCCS4)cc3)n2)cc1F | -5.85% [at 57.5 µM] | – |
| CN1CCN(/N=C2/C(=O)Nc3ccc([N+](=O)[O-])cc32)CC1 | -4.33% | – |
| COc1ccc(N=Nc2ccc(O)c(P(=O)(c3ccccc3)c3ccccc3)c2)cc1 | -14.3% [at 57.5 µM] | – |
| Cc1cc(C)nc(S/C=C/C(=O)c2ccccc2)n1 | – | 22.4 µM (active) |
| CCC(C)N1C(=S)SC(C)(C)C1N(O)C(=O)NC1CCCCC1 (centres undefined) | -10.1% [at 57.5 µM] | – |
| OCCC1CN(Cc2ccc3nsnc3c2)CCN1C1CCCCC1 (centres undefined) | -6.33% [at 57.5 µM] | – |
| OCCCNc1nccc(-c2cc(Nc3cccc(Cl)c3)ncn2)n1 | – | 22.4 µM (active) |
| CC(C)n1cnc2c(Nc3cccc(Cl)c3)nc(N(CCO)CCCO)nc21 | -9.71% [at 57.5 µM] | – |
| CS(=O)(=O)N(CC(=O)N1CCCC1)Cc1ccccc1 | -2.52% | – |
| O=C(/C=C/c1ccc(Cl)c([N+](=O)[O-])c1)c1ccc(O)cc1 | 2.12% [at 57.5 µM] | – |
| Cc1cc(OCCCC(=O)NCCN2C(=O)S/C(=C\c3cccnc3)C2=O)ccc1Cl | 5.87% | – |
| COc1ccc(/C=C/C(=O)Nc2ccc(C)cc2)cc1S(=O)(=O)N1CCOCC1 | -5.96% [at 57.5 µM] | – |
| COc1ccc(C/C(N)=N/OC(=O)c2ccco2)cc1OC | -1.35% | – |

| SMILES | activity change, negative = inhibition | Potency |
| --- | --- | --- |
| Oc1ccc2ccccc2c1N=Nc1nccs1 | – | 12.6 µM (active) |
| Cc1nn(CCOc2ccc(Br)cc2)c(C)c1[N+](=O)[O-] | -8.51% | – |
| COc1cc(OC)cc(-c2nnc(SCC(=O)Nc3ccc(C(=O)O)cc3)s2)c1 | -1.87% | – |
| O=C(CCCNS(=O)(=O)c1cccc2nsnc12)NCCN1CCN(c2ccccc2F)CC1 | -6.43% | – |
| N#C/C(=C/c1ccc(N2CCOCC2)o1)C(=O)N1CCOCC1 | 11.4% | – |
| O=C(NCc1csc(-c2cccs2)n1)C1CC1 | 3.28% [at 57.5 µM] | – |
| Cc1cccc(-n2c(Cc3cc(=O)[nH]c(=O)[nH]3)nnc2SCC(=O)Nc2cccc(C(F)(F)F)c2)c1 | 6.29% | – |
| Cc1ccc(S(=O)(=O)N2CCN(C(=O)COC(=O)c3c(C)noc3C)CC2)c(C)c1 | -0.545% [at 57.5 µM] | – |
| Cc1ccc(C(=O)Nc2nc(N)n(-c3ccccc3)n2)cc1 | 3.9% [at 57.5 µM] | – |
| CN(Cc1nc(-c2cnccn2)no1)Cc1n[nH]c2c1CCCCC2 | 3.06% [at 57.5 µM] | – |
| COCCCNC(NC(=O)c1ccc(OC)cc1)C(Cl)(Cl)Cl (centres undefined) | 7.85% | – |
| CCS(=O)(=O)c1ccc(O)c(NC(=O)COc2ccc(Cl)cc2)c1 | -0.946% | – |
| CC1=NNC(=O)C1CCC(=O)N/N=C(\C)c1ccc(Cl)cc1 (centres undefined) | -12.6% [at 57.5 µM] | – |
| O=C(CNC(=O)COc1ccccc1)NCCc1ccccn1 | -0.794% | – |
| Cc1ccc(S(=O)(=O)N2CCN(C(=O)c3cccs3)CC2)cc1 | -8.75% | – |
| COc1ccc(CCc2nnc(CCC(=O)NCc3cnn(-c4ccccc4C)c3)o2)cc1 | 0.463% | – |
| CCN(CC)CCn1cnc2c1c(=O)n(CCOC(=O)c1cc(OC)c(OC)c(OC)c1)c(=O)n2C | 10.5% [at 57.5 µM] | – |

From PubChem BioAssay AID1454 (National Center for Advancing Translational Sciences (NCATS), 2008)
